Measurements from PubChem BioAssay (NCI).
This is part of a sample that, as a whole, favours compounds with a hit. Of some 83,000 tested, about 20% had one in any assay.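 For each line, cells grew in 96-well plates with the test compound present at a single concentration for 48 hours.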 Values without a mark were called inactive. Activity calls are given as the source filed them. How the source made its calls: active means growth percent below 10; inactive means the rest.

Assays:
Test in all cases: NCI-60 one-dose screen, 48 h (100 = growth as untreated, 0 = no growth, -100 = all killed)
Details in all cases: 10 µM unless noted
NCI-H23 lung = test system: NCI-H23 lung
NCI-H226 lung = test system: NCI-H226 lung
NCI-H322M lung = test system: NCI-H322M lung
HOP-62 NSCLC = test system: HOP-62 NSCLC
NCI-H460 lung = test system: NCI-H460 lung
HOP-92 NSCLC = test system: HOP-92 NSCLC
NCI-H522 lung = test system: NCI-H522 lung
A549/ATCC NSCLC = test system: A549/ATCC NSCLC
786-0 renal = test system: 786-0 renal
COLO 205 colon = test system: COLO 205 colon
DU-145 prostate = test system: DU-145 prostate
K-562 leukemia = test system: K-562 leukemia
MALME-3M melanoma = test system: MALME-3M melanoma
MDA-MB-231 breast = test system: MDA-MB-231 breast
RXF 393 renal = test system: RXF 393 renal
SF-268 CNS = test system: SF-268 CNS
SF-295 CNS = test system: SF-295 CNS
SF-539 CNS = test system: SF-539 CNS
UACC-257 melanoma = test system: UACC-257 melanoma
M14 melanoma = test system: M14 melanoma

Structure (SMILES)	growth (NCI-H23 lung)	growth (NCI-H226 lung)	growth (NCI-H322M lung)	growth (HOP-62 NSCLC)	growth (NCI-H460 lung)	growth (HOP-92 NSCLC)	growth (NCI-H522 lung)	growth (A549/ATCC NSCLC)	growth (786-0 renal)	growth (COLO 205 colon)	growth (DU-145 prostate)	growth (K-562 leukemia)	growth (MALME-3M melanoma)	growth (MDA-MB-231 breast)	growth (RXF 393 renal)	growth (SF-268 CNS)	growth (SF-295 CNS)	growth (SF-539 CNS)	growth (UACC-257 melanoma)	growth (M14 melanoma)
Nc1nc(Nc2ccccc2)c2ncn(Cc3ccc4c(c3)OCO4)c2n1	62.8%	75.1%	58.1%	40.8%	15.9%	63.9%	43.8%	42%	54.8%	47%	80.9%	15.7%	53%	44%	52.8%	62.8%	43.6%	46%	72.9%	16.3%
Brc1ccc2c(c1)CN(C1CCCCC1)CO2	96.9%	91.3%	124%	100%	102%	89.3%	108%	110%	117%	116%	111%	89.7%	115%	102%	107%	96.4%	104%	98.2%	120%	105%
O=C(NCCCNC(=O)OCc1ccc2c(Br)cc(Br)c(O)c2n1)OCc1ccc2c(Br)cc(Br)c(O)c2n1	-46.3% (active)	2.3% (active)	32.7%	-19.1% (active)	4.8% (active)	-80.3% (active)	-60.9% (active)	6.61% (active)	-58.9% (active)	-76.8% (active)	-80.8% (active)	3.3% (active)	-87.8% (active)	-68.5% (active)	-93.3% (active)	10.3%	20%	-96.8% (active)	-37.5% (active)	-65.8% (active)
c1ccc(-c2nnc(-c3c[nH]c4ncccc34)s2)cc1	92.6%	87.9%	95.7%	98.6%	96.4%	104%	87.7%	95.6%	104%	115%	87.4%	83.9%	88%	86.8%	94.5%	86.2%	96.8%	96.9%	109%	97.8%
CO[C@H]1CC[C@@]2(C)C(=CC[C@H]3[C@@H]4C[C@H](O)C[C@@]4(C)CC[C@@H]32)C1	67.8%	82.4%	91.3%	62.4%	42.9%	35.6%	71.6%	81.9%	61.5%	61.5%	42.1%	20.7%	52.1%	56.2%	58.5%	49.2%	40.8%	38%	65.2%	36.6%
Cn1cc(-c2noc(-c3cn(C)c4ncc(F)cc34)n2)c2cc(Cl)ccc21	81.3%	95.7%	50.3%	68.4%	2.39% (active)	64.3%	74.2%	33.9%	9.09% (active)	55.5%	80.3%	77.2%	48.1%	52.7%	78%	69.2%	41.6%	46%	96.5%	78.6%
COc1ccc(N(c2nc(-c3ccc([N+](=O)[O-])cc3)cs2)C(C)C)cc1	65%	76.3%	83.1%	84.8%	84.1%	74.3%	67.8%	85.3%	88.4%	108%	86.1%	55.1%	94.6%	73.9%	102%	83.5%	89.8%	88.7%	80.5%	89.9%
CC(C)(C)c1cc(C(=O)N2CCC(C(=O)NCCN)CC2)cc(C(C)(C)C)c1	104%	81.3%	93.6%	97.5%	100%	85.1%	66%	81%	106%	98.9%	116%	103%	95%	90.9%	98.5%	97.8%	101%	98.4%	81%	113%
O=C1/C(=C/c2cccc(OCc3ccccc3)c2)Oc2cc(OCCN3CCCCC3)ccc21	86.4%	100%	75.4%	89.4%	83.3%	46.9%	106%	79.5%	67.7%	93.8%	88.1%	-37.8% (active)	58.3%	71%	68.6%	81%	95.5%	68.1%	94.5%	88.6%
CC1(C)CC[C@]2(C(N)=O)CC[C@]3(C)C(=CC[C@@H]4[C@@]5(C)C/C(=C/c6cccnc6)C(=O)C(C)(C)[C@@H]5CC[C@]43C)[C@@H]2C1	-2.72% [100 µM] (active)	-36.8% [100 µM] (active)	-57.3% [100 µM] (active)	-55.5% [100 µM] (active)	-51.8% [100 µM] (active)	-50.7% [100 µM] (active)	-59.7% [100 µM] (active)	-35.9% [100 µM] (active)	-38.4% [100 µM] (active)	-57.6% [100 µM] (active)	-18% [100 µM] (active)	4.29% [100 µM] (active)	-75.9% [100 µM] (active)	-45.2% [100 µM] (active)	-63% [100 µM] (active)	-5.09% [100 µM] (active)	-53.9% [100 µM] (active)	-61.5% [100 µM] (active)	-54.7% [100 µM] (active)	-11.2% [100 µM] (active)
Nn1c(Nc2ccc(S(=O)(=O)Nc3ncccn3)cc2)nnc(/C=C/c2c(O)ccc3ccccc23)c1=O	88.9%	78.8%	90%	81.8%	88.4%	83.3%	98.1%	89.5%	111%	103%	99.7%	85.2%	94.2%	71.4%	106%	84.7%	100%	102%	94.4%	97.5%
CCCCCCCCN(CCCCCCCC)CC(O)c1ccc(Cl)c(C)c1Cl (stereo not given)	65%	94.4%	81.8%	89.3%	72.8%	71.2%	65.6%	78%	91.7%	60.5%	105%	67.9%	102%	59.1%	87.6%	91.9%	59.6%	94.3%	89.4%	85.2%
CN(C)C(=S)Sc1ccc([N+](=O)[O-])cc1[N+](=O)[O-]	44.4%	49.6%	101%	71.1%	-41.6% (active)	0.304% (active)	-92.1% (active)	43.6%	63.8%	-22.7% (active)	64.7%	8.13% (active)	-4.06% (active)	44.3%	-61.1% (active)	52.8%	90.3%	52.1%	41.4%	8.95% (active)
O=C(O)c1ccccc1C(F)(F)F	66.7%	89.2%	106%	103%	102%	88.2%	72.1%	16.1%	96.2%	102%	102%	102%	103%	95.3%	102%	96.3%	95.6%	93.7%	-1.89% (active)	93.4%
CCOc1cc(NC(=O)c2ccccc2)c(OCC)cc1N	102%	106%	141%	102%	114%	104%	98.3%	115%	110%	116%	110%	113%	147%	104%	117%	106%	121%	112%	118%	116%
